Test [1] has as its target Lysosomal acid glucosylceramidase (Homo sapiens) (UniProt P04062). As to the kind of experiment: Glucocerebrosidase-p2 (AID 348; in the data active means potency below about 10 µM; further: potency means the concentration at half of the fitted maximal effect). To be noted: purified GBA, blue fluorogenic substrate, 40 min. The essentials: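 Compounds titrated from 0.6 nM upwards against 0.2 nM enzyme in pH 5.9 citric acid/KH2PO4, taurocholate, tween-20; blue fluorogenic substrate 80 uM, 40 min room temperature, stopped and read Ex 365/Em 440 for AC50.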

The target of test [2] is Cytochrome P450 1A2 (Homo sapiens) (UniProt P05177). As to the kind of experiment: p450-cyp1a2 (AID 410; calls by dose curve; further: potency means the concentration at half of the fitted maximal effect;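 on activity change, negative = inhibition: -100% = full effect of reference inhibitor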). Conditions: recombinant CYP1A2, luciferin-ME demethylation, luminescence; series mostly up to 57 µM. The essentials:
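Human CYP1A2 (20nM) demethylated Luciferin-ME at its Km (100uM) in 100mM KPO4. After 10 min compound preincubation, NADPH regeneration ran the reaction 60 min at room temperature. Luciferin was read by luminescence, normalized to 57 uM furafylline.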

The nature of test [3]: NFAT Signaling Pathway (AID 444; active means well fitted curve in either direction with a large enough effect, not every such curve was filed as active;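 further: carbachol stimulus at about its EC50 of 1 µM final; on the % scale 0 is the no-effect control and ±100 the full control effect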). To be noted: Jurkat NFAT-bla M1, carbachol, beta-lactamase ratio, 5 h; at 7.69 µM (top of the series) unless noted. The essentials: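 Read-out: CCF4 FRET ratio (460 nm/530 nm) after 1 h RT dye loading, used for %activity and AC50 from titration series. Cells: Jurkat NFAT-β-lactamase/M1 line, treated with compound plus 1 uM carbachol for 5 h, 37 °C.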

A short description of test [4]: Stat Signaling Pathway (AID 446; active means well fitted curve in either direction with a large enough effect, not every such curve was filed as active;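 further: ME-180 cervical cancer cells given 40 pM IL-6 alongside compound; SIE-controlled beta-lactamase reporter measured as 460/530 nm FRET emission ratio; on the % scale 0 is the no-effect control and ±100 the full control effect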). To be noted: ME-180 SIE beta-lactamase reporter, IL-6 stimulated, 5 h; at 7.69 µM (top of the series) unless noted. The essentials:
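Reporter line: ME-180 cervical carcinoma, SIE-beta-lactamase. Treatment: compound with 40 pM IL-6, 5 hrs, 37 C, in low-serum OPTI-MEM with 10 mM HEPES pH 7.3. Detection: 460/530 nm fluorescence.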

For test [5], the target named is Glucocorticoid receptor (Homo sapiens) (UniProt P04150). Put plainly: GR-GFP Redistribution (AID 450;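 active means compounds whose dose series gives a full or clear partial fitted curve of increased nuclear translocation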; further: potency means the concentration at half of the fitted maximal effect). Conditions: U2OS GR-GFP nuclear translocation, laser cytometry, 2 h.
The target is the same in test [6]. As to the kind of experiment: GR-EFC Redistribution (AID 451; calls by dose curve; further: potency means the concentration at half of the fitted maximal effect). To be noted: CHO-K1 GR-EFC translocation, beta-gal luminescence, 2 h. The essentials: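 Translocation of GR-ED fusion to nuclear EA restores b-gal, read by luminescence after 1 h room-temperature detection. Engineered CHO-K1 biosensor cells, 1,000/well, exposed 2 h at 37 C to titrations up to 46 uM final.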

Test [7] has as its target Mitogen-activated protein kinase 10 (Mus musculus) (UniProt Q61831). As to the kind of experiment: JNK3 AlphaScreen Assay (AID 530; active means well fitted curve in either direction with a large enough effect, not every such curve was filed as active;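 further: kinase came from lysate of stimulated human HepG2 cells; signal reports phosphorylation of biotinylated GST-cJun 1-79 at Ser73 with 10 µM ATP; on the % scale 0 is the no-effect control and ±100 the full control effect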). To be noted: JNK3 lysate, c-Jun phosphorylation; series mostly up to 57.1 µM. The essentials:
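Room-temperature AlphaScreen kinase assay; pre-activated HepG2 lysate as JNK3 source, biotin-GST-cJun(1-79) substrate, 10 uM ATP, compound 15 min preincubation.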
For orientation: In Alpha technology, singlet oxygen from a donor bead excites a nearby acceptor bead.

The target in test [8] is Cytochrome P450 3A4 (Homo sapiens) (UniProt P08684). As to the kind of experiment: qHTS Assay for Activators of Cytochrome P450 3A4 (AID 885). Further: nearly all actives have a fitted effect of over 65% in size. To be noted: recombinant CYP3A4, Luciferin-PPXE luminescence, 60 min; series mostly up to 57.1 µM. The essentials:
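Signal was normalized against complete inhibition by 57 uM ketoconazole. The reaction used 20nM CYP3A4 with 25uM Luciferin-PPXE, 10-min compound preincubation and a 60-min NADPH-supported step at RT.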
A general note: Quantitative high-throughput screening tests each substance at several concentrations.

Test [9] can be described thus: qHTS Assay for Lipid Storage Modulators (AID 1519; calls by dose curve). Conditions: Drosophila S3 cells, BODIPY lipid droplet/cell ratio, laser cytometry, cells loaded with oleic acid; for activity change, negative = inhibition: at 57.5 µM (top of the series). The essentials:
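Cells seeded at 5,000 per well were treated with compounds over a concentration series and loaded with oleic acid (400 uM, as added). Lipid droplet fluorescence (488 nm excitation, 500-530 nm channel) was read by laser-scanning cytometry and normalized to 20 uM Triacsin C.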

Test [10] deals with Dual specificity protein kinase CLK4 (Homo sapiens) (UniProt Q9HAZ1). Put plainly: qHTS Assay for Inhibitors of CDC-like Kinase 4 (Kinase-Glo Assay) (AID 1770). Further: nearly all actives have a fitted effect of over 65% in size. Further: potency means the concentration at half of the fitted maximal effect. Conditions: recombinant Clk4, Kinase-Glo ATP depletion luminescence; series mostly up to 66.7 µM. The method in brief:
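Inhibition was judged from remaining ATP, measured by Ultra-Glo luciferase bioluminescence after Clk4 (25 nM) had acted on RS peptide at 1 uM ATP for 4.5 hours, room temperature.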

Test [11] has the same target. Put plainly: qHTS Assay for Inhibitors of CDC-like Kinase 4 (ADP-Glo Assay) (AID 1771). Further: nearly all actives have a fitted effect of over 70% in size. Further: potency means the concentration at half of the fitted maximal effect. To be noted: recombinant CLK4, ADP-Glo luminescence; series mostly up to 80 µM. The essentials: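 Clk4 (25 nM) was incubated 1 hr at room temperature with 100 uM RS repeat peptide and 1 uM ATP in buffer with 2 mM MgCl2, 0.5 mM EGTA, 2.5 mM DTT. ADP formed was quantified by ADP-Glo luminescence.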

The target is the same in test [12]. As to the kind of experiment: qHTS Assay for Inhibitors of CDC-like Kinase 4 (ADP-FP Assay) (AID 1795). Further: nearly all actives have a fitted effect of over 60% in size. Further: potency means the concentration at half of the fitted maximal effect. To be noted: Transcreener ADP fluorescence polarization; series mostly up to 50 µM. The method in brief:
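Inhibition of ADP formation by 6.25 nM Clk4 is measured using 1 uM ATP and 100 uM RS repeat peptide over one hour. Produced ADP displaces a fluorescent tracer from antibody, lowering polarization.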

Test [13] has as its target Ubiquitin carboxyl-terminal hydrolase 1 (Homo sapiens) (UniProt O94782). Put plainly: Inhibitors of USP1/UAF1: Pilot qHTS (AID 504865).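 Further: rhodamine fluorescence freed from ubiquitin-rhodamine substrate followed over time; top concentration of the series differs between compounds; on the % scale 0 is the no-effect control and ±100 the full control effect; nearly all actives have a fitted effect of over 35% in size.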 To be noted: purified USP1/UAF1, Ub-rhodamine cleavage fluorescence; series mostly up to 54.9 µM. The essentials: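 Kinetic fluorescence assay: 1nM USP1/UAF1, 15 min compound preincubation, then 150nM Ub-Rho; 480/540 nm.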
Test [14] is described as follows: Primary qHTS for small molecule stabilizers of the endoplasmic reticulum resident proteome: Secreted ER Calcium Modulated Protein (SERCaMP) assay (AID 1508630). Further: on the % scale 0 is the no-effect control and ±100 the full control effect. To be noted: SH-SY5Y GLuc-SERCaMP (Gaussia luciferase released on ER calcium loss) secretion, thapsigargin, luminescence; series mostly up to 38.4 µM. The essentials:
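GLuc-SERCaMP-expressing SH-SY5Y cells, pretreated 16 h with compound, are challenged with thapsigargin to empty ER calcium stores; after 4 h, coelenterazine is added directly to the medium and luminescence is imaged.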

Test [15] has as its target 3',5'-cyclic-AMP phosphodiesterase 4B (Homo sapiens) (UniProt Q07343). Put plainly: qHTS Assay for Inhibitors of PDE-IV (AID 607; active means well fitted activation curve with a large enough effect in the main read-out, with a control signal flat, not every such curve was filed as active; further: % of control where 0% means no effect). To be noted: HEK293 ACTOne CNG channel cells, membrane potential fluorescence; series mostly up to 22.9 µM. The method in brief:
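Cell-based read-out of cAMP via a modified cyclic nucleotide-gated channel and membrane potential dye (535/590 nm) in HEK293 cells expressing PDE4 endogenously. Compounds tested up to 22.9 uM final; 100 uM RO 20-1724 reference.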

The nature of test [16]: qHTS Assay for Identification of Small Molecule Agonists for Hypoxia Response Element Signaling Pathway (AID 914; active means well fitted activation curve with a large enough effect in the signal ratio, with a control signal flat, not every such curve was filed as active; the % refers to the signal ratio; further: potency means the concentration at half of the fitted maximal effect; on activation: % of control where 0% means no effect). Conditions: ME-180 HRE-bla reporter, beta-lactamase ratio, CoCl2, 17 h; activation: stronger effect = higher value. The essentials:
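HRE-bla ME-180 cells, overnight plating in Opti-MEM with 0.5% dialyzed FBS; cpd titration + EC50 CoCl2, 17 h, 37 degrees Celsius; CCF4 2.5 h RT; 460/530 nm ratio; AC50.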

A short description of test [17]: AP1 Signaling Pathway (AID 357; active means well fitted curve in either direction with a large enough effect, not every such curve was filed as active). To be noted: ME-180 (cervical carcinoma) AP-1-bla reporter, EGF-induced, beta-lactamase ratio, 5 h; at 7.69 µM (top of the series) unless noted. The essentials: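 Beta-lactamase reporter under AP-1 response element, ME-180 background. Stimulus: EC50 EGF. Compound exposure 5 h, 37 °C. Detection: CCF4, 2.5 h RT, 460/530 nm. Values: AC50 from titration.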

[18] abbreviates: measured here: cell count channel max response.
The mark [19] stands for this setting: measured here: lipid channel max response.

The source of these data is PubChem BioAssay (NCATS).

Each structure is given as a SMILES string. Records with an inconclusive call do not appear. The source made the active and inactive calls. Unless noted, the call rests on the fitted dose curve; in most records, active means well fitted curve in the direction sought with a large enough effect; inconclusive means small, poorly fitted or top-dose-only effect, or another doubt; inactive means no such curve, though single readings can be large; an effect the other way counts as inactive or inconclusive.

3',5'-cyclic-AMP phosphodiesterase 4B (Homo sapiens), sequence (Q07343 whole entry, looked up): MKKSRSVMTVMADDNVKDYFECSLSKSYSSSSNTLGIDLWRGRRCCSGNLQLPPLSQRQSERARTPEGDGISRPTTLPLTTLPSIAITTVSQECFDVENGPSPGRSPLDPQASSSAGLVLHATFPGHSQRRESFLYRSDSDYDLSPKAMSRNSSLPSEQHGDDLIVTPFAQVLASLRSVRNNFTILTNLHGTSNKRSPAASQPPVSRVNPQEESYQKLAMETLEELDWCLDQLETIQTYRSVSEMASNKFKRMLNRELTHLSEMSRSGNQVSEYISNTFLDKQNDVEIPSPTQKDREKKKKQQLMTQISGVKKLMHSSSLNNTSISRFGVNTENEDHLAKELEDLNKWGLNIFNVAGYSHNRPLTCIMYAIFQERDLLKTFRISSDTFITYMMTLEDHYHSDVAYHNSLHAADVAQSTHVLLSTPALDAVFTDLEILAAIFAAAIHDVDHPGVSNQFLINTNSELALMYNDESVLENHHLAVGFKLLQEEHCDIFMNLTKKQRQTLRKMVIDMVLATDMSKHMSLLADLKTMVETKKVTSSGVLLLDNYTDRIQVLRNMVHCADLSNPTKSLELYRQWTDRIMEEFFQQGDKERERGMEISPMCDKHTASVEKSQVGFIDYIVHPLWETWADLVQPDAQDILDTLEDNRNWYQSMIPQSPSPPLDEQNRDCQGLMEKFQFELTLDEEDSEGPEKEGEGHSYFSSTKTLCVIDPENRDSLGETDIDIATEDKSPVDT
Cytochrome P450 3A4 (Homo sapiens), sequence (P08684 whole entry, looked up): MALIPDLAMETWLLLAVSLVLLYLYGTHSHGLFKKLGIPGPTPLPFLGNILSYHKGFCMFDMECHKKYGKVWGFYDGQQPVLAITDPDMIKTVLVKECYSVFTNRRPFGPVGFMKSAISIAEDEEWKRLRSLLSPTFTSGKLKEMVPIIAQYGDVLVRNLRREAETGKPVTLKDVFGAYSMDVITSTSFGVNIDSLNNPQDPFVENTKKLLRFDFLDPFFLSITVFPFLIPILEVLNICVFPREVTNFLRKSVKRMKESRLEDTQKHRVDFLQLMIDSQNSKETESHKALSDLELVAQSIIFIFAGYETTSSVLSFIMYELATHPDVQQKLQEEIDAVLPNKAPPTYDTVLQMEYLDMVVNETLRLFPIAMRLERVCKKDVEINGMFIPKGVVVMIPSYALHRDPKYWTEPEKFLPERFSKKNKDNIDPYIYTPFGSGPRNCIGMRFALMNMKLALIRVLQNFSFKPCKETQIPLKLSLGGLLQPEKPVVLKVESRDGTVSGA
Ubiquitin carboxyl-terminal hydrolase 1 (Homo sapiens), sequence (O94782 whole entry, looked up): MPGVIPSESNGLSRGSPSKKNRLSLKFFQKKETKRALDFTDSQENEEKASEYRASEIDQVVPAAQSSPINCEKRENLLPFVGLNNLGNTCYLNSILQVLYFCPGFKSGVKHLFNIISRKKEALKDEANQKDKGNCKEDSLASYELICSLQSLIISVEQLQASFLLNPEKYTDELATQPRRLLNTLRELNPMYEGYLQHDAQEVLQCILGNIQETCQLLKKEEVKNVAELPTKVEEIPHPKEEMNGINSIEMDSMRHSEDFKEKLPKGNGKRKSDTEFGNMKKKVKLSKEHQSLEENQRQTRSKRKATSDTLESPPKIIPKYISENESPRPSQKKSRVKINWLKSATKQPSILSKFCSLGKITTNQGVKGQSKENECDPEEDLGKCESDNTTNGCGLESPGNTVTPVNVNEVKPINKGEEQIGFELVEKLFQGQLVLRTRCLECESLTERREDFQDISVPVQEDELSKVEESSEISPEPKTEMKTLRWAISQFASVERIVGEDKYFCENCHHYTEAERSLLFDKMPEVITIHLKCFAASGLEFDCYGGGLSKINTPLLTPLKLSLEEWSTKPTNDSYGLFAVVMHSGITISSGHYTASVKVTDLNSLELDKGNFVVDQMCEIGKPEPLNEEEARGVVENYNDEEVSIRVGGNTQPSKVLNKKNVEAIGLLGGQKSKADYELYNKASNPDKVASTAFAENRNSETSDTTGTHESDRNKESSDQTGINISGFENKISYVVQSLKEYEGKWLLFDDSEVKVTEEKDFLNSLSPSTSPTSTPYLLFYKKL
Cytochrome P450 1A2 (Homo sapiens), sequence (P05177 whole entry, looked up): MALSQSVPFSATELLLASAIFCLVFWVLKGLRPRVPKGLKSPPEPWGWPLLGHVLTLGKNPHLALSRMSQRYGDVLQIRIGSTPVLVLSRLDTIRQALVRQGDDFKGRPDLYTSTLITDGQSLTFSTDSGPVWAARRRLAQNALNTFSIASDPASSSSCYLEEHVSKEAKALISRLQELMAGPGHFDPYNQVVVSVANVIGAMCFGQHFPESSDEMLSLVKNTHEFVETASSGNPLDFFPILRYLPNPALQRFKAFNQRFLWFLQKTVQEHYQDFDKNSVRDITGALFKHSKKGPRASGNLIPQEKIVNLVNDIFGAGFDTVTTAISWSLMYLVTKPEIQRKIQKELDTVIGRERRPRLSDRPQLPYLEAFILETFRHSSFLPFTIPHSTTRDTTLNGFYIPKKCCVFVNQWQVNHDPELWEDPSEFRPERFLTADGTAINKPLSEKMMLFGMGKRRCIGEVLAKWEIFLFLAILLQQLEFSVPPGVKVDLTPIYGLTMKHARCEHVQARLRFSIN
Lysosomal acid glucosylceramidase (Homo sapiens), sequence (P04062 whole entry, looked up): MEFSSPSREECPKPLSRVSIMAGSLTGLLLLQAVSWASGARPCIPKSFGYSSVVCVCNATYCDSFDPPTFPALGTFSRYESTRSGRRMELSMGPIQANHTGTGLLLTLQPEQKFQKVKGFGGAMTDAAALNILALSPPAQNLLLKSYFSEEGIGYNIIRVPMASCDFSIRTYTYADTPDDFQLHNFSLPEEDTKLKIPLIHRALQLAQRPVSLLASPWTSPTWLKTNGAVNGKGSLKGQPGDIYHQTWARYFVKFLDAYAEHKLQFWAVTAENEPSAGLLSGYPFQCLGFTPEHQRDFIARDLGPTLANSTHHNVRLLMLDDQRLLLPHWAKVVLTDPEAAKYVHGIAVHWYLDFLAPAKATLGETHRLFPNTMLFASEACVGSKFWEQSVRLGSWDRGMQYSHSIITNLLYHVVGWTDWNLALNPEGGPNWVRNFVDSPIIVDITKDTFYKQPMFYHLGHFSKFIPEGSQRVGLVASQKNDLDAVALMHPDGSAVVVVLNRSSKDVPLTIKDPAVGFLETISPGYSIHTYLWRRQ
Dual specificity protein kinase CLK4 (Homo sapiens), sequence (Q9HAZ1 whole entry, looked up): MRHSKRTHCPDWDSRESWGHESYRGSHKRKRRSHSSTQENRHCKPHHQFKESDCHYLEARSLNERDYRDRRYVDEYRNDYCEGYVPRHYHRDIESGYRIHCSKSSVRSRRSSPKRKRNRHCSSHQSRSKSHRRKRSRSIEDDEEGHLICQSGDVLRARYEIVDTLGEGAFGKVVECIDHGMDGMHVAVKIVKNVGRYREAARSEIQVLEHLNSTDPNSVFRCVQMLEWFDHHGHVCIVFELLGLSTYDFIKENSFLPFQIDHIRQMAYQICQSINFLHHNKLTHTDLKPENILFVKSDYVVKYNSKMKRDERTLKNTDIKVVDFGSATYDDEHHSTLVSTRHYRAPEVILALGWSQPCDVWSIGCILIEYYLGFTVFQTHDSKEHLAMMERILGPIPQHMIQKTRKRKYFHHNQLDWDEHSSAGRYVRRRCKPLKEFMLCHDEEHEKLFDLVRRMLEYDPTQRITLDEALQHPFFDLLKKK
Glucocorticoid receptor (Homo sapiens), sequence (P04150 whole entry, looked up, the tested form may be a part): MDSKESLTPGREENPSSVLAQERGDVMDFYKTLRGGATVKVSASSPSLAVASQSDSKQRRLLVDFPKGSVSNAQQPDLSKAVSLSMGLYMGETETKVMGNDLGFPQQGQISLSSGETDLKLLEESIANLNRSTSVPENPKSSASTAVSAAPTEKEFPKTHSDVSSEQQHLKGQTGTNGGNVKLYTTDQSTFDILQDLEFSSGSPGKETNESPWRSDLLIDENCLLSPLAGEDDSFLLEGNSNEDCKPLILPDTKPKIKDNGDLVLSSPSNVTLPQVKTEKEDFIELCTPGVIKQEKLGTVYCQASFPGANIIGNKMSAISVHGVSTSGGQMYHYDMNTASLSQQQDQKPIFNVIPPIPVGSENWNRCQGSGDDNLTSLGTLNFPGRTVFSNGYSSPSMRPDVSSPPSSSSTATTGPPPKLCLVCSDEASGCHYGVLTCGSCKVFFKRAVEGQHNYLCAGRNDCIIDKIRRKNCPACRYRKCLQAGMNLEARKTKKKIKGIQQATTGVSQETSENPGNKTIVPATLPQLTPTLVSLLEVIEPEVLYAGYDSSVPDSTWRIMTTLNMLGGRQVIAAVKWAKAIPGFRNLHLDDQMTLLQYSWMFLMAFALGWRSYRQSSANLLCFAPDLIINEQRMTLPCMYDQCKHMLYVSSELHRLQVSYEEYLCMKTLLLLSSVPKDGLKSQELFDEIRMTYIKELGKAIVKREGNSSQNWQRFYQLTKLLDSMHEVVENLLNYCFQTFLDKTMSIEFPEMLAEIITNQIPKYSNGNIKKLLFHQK

In the case of `CNc1nc(-c2ccccc2CN(C)C)nc2ccccc12`, the Potency is > 11.4 µM (inactive) in [1], 3.16 µM (active) in [2], > 46 µM (inactive) in test [5] and > 46 µM (inactive) in [6]. Also, the activity change, negative = inhibition in test [3] was -2.05% (inactive); in test [9], 1.92% (inactive). Also, the activity, negative = inhibition in test [4] is 17.3% (inactive). The call in test [7] was inactive. In addition, the Potency entry in test [8], in [10], in test [11], in test [12], in test [13] and in [14] was “inactive” throughout. The max response in test [9] (setting [18]) was 7.86%; in test [9] (setting [19]), 7.77%.
Take `CN1CCN(c2ncc3nc(-c4cccc(C#N)c4)c(=O)n(Cc4ccc(F)cc4)c3n2)CC1`: the Potency in [1] is > 11.4 µM (inactive); in [5] it was > 9.22 µM (inactive); in test [6], > 46 µM (inactive); in test [16], 3.16 µM (active). Besides, the Potency entry in test [2], in test [15], in test [8], in test [10], in [11] and in test [12] was “inactive” in each case. Also, the Potency entry in test [13] and in test [14] was “inactive” throughout. For the same molecule, the call in test [7] was inactive. For the same molecule, in [9], the activity change, negative = inhibition was -3.63% (inactive). The max response was 1.09% in [9] (setting [18]) and -4.23% in test [9] (setting [19]).
`COc1ncc2nc(-c3ccc(F)cc3)c(=O)n(C)c2n1`: the Potency in test [1] was > 11.4 µM (inactive); in [2], 0.501 µM (active); in test [5], > 9.22 µM (inactive); in test [6], > 46 µM (inactive); in test [16] it was 3.16 µM (active). In addition, the molecule was classed as inactive in test [7]. The Potency result in test [15], in [8], in test [10], in test [11], in test [12] and in test [13] was “inactive” in each case. The Potency result in test [14] was “inactive”. In test [9], the activity change, negative = inhibition is 7.5% (inactive). The values for the max response in [9] (setting [18]) and in [9] (setting [19]) were 17.8% and 25.2%, respectively.
Regarding `CN(C)c1ncnc2ccc(-c3ccoc3)cc12`, the Potency in test [1] is > 11.4 µM (inactive); in test [2], 0.794 µM (active); in test [5], > 46 µM (inactive); in [6], > 46 µM (inactive); in [10], 0.501 µM (active); in test [11], 0.562 µM (active). The Potency in test [12] was 0.178 µM (active). For the same molecule, the activity change, negative = inhibition was 1.35% (inactive) in [3] and 1.41% (inactive) in test [9]. For the same molecule, in test [4], the activity, negative = inhibition was -10.6% (inactive). Also, the molecule was called inactive in [7]. For the same molecule, the Potency result in test [8], in [13] and in test [14] was “inactive” throughout. The figures for the max response in test [9] (setting [18]) and in test [9] (setting [19]) were 30.5% and 29.1%, respectively.
For `CCNc1ncc2nc(-c3ccc(OC)cc3)c(=O)n(CCOC)c2n1`, the results for the activity change, negative = inhibition in test [17], in [3] and in test [9] were -6.96% (inactive), 6.8% (inactive) and 4.42% (inactive), respectively. The Potency was 1.26 µM (active) in test [2], > 9.22 µM (inactive) in [5] and > 46 µM (inactive) in test [6]. Moreover, the activity, negative = inhibition in [4] was -11.3% (inactive). Besides, the molecule was classed as inactive in test [7]. For the same molecule, the Potency entry in test [15], in [8], in test [10], in [11], in [12] and in test [13] was “inactive” each time. In addition, the Potency entry in test [14] was “inactive”. The figures for the max response in [9] (setting [18]) and in test [9] (setting [19]) were 20.7% and 27.3%, respectively.
On to `CCNc1ncc2ncc(=O)n(Cc3cccs3)c2n1`, for which the Potency is > 11.4 µM (inactive) in test [1]; 2 µM (active) in test [2]; > 9.22 µM (inactive) in test [5]; > 46 µM (inactive) in test [6]; 3.16 µM (active) in test [10]; 5.62 µM (active) in [11]. Moreover, the Potency in test [12] is 5.01 µM (active). In addition, the results for the activity change, negative = inhibition in [3] and in [9] were -8.48% (inactive) and 5.21% (inactive), respectively. Further, the activity, negative = inhibition in [4] was -24.4% (inactive). For the same molecule, the molecule was called inactive in test [7]. The Potency result in test [15], in test [8], in test [13] and in test [14] was “inactive” each time. In test [16], the activation was -28.8% (inactive). Also, the max response in test [9] (setting [18]) was 12.7%; in test [9] (setting [19]), 16.4%.
With `COc1ccc2[nH]cc(CCNc3ncnc4ccc(-c5cccnc5)cc34)c2c1`, the Potency was > 11.4 µM (inactive) in test [1]; > 46 µM (inactive) in [5]; > 46 µM (inactive) in test [6]; 2.24 µM (active) in [10]; 2.24 µM (active) in test [11]; 3.16 µM (active) in [12]. In addition, the activity change, negative = inhibition is 18.7% (inactive) in [3] and -3.03% (inactive) in test [9]. Also, the activity, negative = inhibition in [4] is -10.2% (inactive). Moreover, the Potency entry in test [15], in test [8], in [13] and in test [14] was “inactive” in each case. Also, the max response in test [9] (setting [18]) was -7.3%; in [9] (setting [19]) it was -9.11%.
